Test results taken from publication PMC5540273 (PLoS ONE, 2017).

Tests used:
Settings in all cases: concentration: 1 μM,replicates: in singlicate; n = 1
MTOR = tested on: MTOR
MUSK = tested on: MUSK
MYLK2 = tested on: MYLK2
MYLK4 = tested on: MYLK4
MYLK = tested on: MYLK
MYO3A = tested on: MYO3A
MYO3B = tested on: MYO3B
NDR1 = tested on: T1, NDR1
T1 construct: gene STK38

NDR2 = tested on: NDR2
NEK10 = tested on: NEK10
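Note: KINOMEscan kinase panel screen.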

## OCCn1cc(-c2cnc3nnn(Cc4ccc5ncccc5c4)c3n2)cn1
MTOR
  %Inh: 52%
MUSK
  %Inh: 0%
MYLK2
  %Inh: 0%
MYLK4
  %Inh: 0%
MYLK
  %Inh: 3%
MYO3A
  %Inh: 0%
MYO3B
  %Inh: 0%
NDR1
  %Inh: 7%
NDR2
  %Inh: 4%
NEK10
  %Inh: 0%

## CCOC(=O)N1CCC(n2cnc(-c3ccc(F)cc3)c2-c2ccnc(N)n2)CC1 [SB-219952]
MTOR
  %Inh: 66%
MUSK
  %Inh: 0%
MYLK2
  %Inh: 20%
MYLK4
  %Inh: 21%
MYLK
  %Inh: 45%
MYO3A
  %Inh: 17%
MYO3B
  %Inh: 0%
NDR1
  %Inh: 0%
NDR2
  %Inh: 0%
NEK10
  %Inh: 0%

## Cl.c1ccc(Oc2ccc(Nc3ccnc4cc(-c5ccc(CN6CCNCC6)o5)ccc34)cc2)nc1 [GW567142]
MTOR
  %Inh: 0%
MUSK
  %Inh: 0%
MYLK2
  %Inh: 0%
MYLK4
  %Inh: 8%
MYLK
  %Inh: 1%
MYO3A
  %Inh: 7%
MYO3B
  %Inh: 0%
NDR1
  %Inh: 10%
NDR2
  %Inh: 4%
NEK10
  %Inh: 3%

## CCn1c(-c2nonc2N)nc2cncc(CNC3CCNCC3)c21.Cl [SB-747651]
MTOR
  %Inh: 30%
MUSK
  %Inh: 9%
MYLK2
  %Inh: 4%
MYLK4
  %Inh: 0%
MYLK
  %Inh: 8%
MYO3A
  %Inh: 5%
MYO3B
  %Inh: 0%
NDR1
  %Inh: 1%
NDR2
  %Inh: 0%
NEK10
  %Inh: 20%

## CN1CCN(CCNc2nc3cc(Oc4ccc(NC(=O)Nc5cc(C(F)(F)F)ccc5F)cc4)ccc3[nH]2)CC1.Cl.Cl [GW768504]
MTOR
  %Inh: 0%
MUSK
  %Inh: 97.3%
MYLK2
  %Inh: 6%
MYLK4
  %Inh: 0%
MYLK
  %Inh: 0%
MYO3A
  %Inh: 0%
MYO3B
  %Inh: 20%
NDR1
  %Inh: 51%
NDR2
  %Inh: 7%
NEK10
  %Inh: 0%

## COC(=O)c1cccc(NC(=O)NC2CCN(c3ccnc(Nc4cc(OC)c(OC)c(OC)c4)n3)C2)c1 (stereo not shown) [GSK1379767]
MTOR
  %Inh: 26%
MUSK
  %Inh: 5%
MYLK2
  %Inh: 25%
MYLK4
  %Inh: 14%
MYLK
  %Inh: 11%
MYO3A
  %Inh: 43%
MYO3B
  %Inh: 0%
NDR1
  %Inh: 18%
NDR2
  %Inh: 38%
NEK10
  %Inh: 3%

## CC(=O)Nc1ccc(-c2cc3ncnc(SCC(=O)O)c3s2)cc1
MTOR
  %Inh: 3%
MUSK
  %Inh: 12%
MYLK2
  %Inh: 9%
MYLK4
  %Inh: 14%
MYLK
  %Inh: 6%
MYO3A
  %Inh: 5%
MYO3B
  %Inh: 0%
NDR1
  %Inh: 0%
NDR2
  %Inh: 8%
NEK10
  %Inh: 25%

## Cn1ccc2ncnc(Oc3ccc(NC(=O)Nc4cnn(C(C)(C)C)c4)c(Cl)c3)c21
MTOR
  %Inh: 0%
MUSK
  %Inh: 21%
MYLK2
  %Inh: 4%
MYLK4
  %Inh: 11%
MYLK
  %Inh: 0%
MYO3A
  %Inh: 1%
MYO3B
  %Inh: 9%
NDR1
  %Inh: 6%
NDR2
  %Inh: 8%
NEK10
  %Inh: 14%

## O=C(NOCC1CC1)c1cc(Br)c(F)c(F)c1Nc1ccc(I)cc1Cl
MTOR
  %Inh: 26%
MUSK
  %Inh: 9%
MYLK2
  %Inh: 0%
MYLK4
  %Inh: 0%
MYLK
  %Inh: 0%
MYO3A
  %Inh: 0%
MYO3B
  %Inh: 20%
NDR1
  %Inh: 33%
NDR2
  %Inh: 0%
NEK10
  %Inh: 0%

## CCN1CCN(CCCC(=O)Nc2n[nH]c3nc(-c4ccc(O)cc4)c(Br)cc23)CC1 [SB-731579]
MTOR
  %Inh: 0%
MUSK
  %Inh: 0%
MYLK2
  %Inh: 98.5%
MYLK4
  %Inh: 1%
MYLK
  %Inh: 0%
MYO3A
  %Inh: 62%
MYO3B
  %Inh: 17%
NDR1
  %Inh: 0%
NDR2
  %Inh: 0%
NEK10
  %Inh: 0%

## Cc1ccc2c(-c3ccnc(Nc4ccc(C(F)(F)F)cc4)n3)cnn2n1 [GW819776]
MTOR
  %Inh: 0%
MUSK
  %Inh: 7%
MYLK2
  %Inh: 9%
MYLK4
  %Inh: 23%
MYLK
  %Inh: 19%
MYO3A
  %Inh: 0%
MYO3B
  %Inh: 0%
NDR1
  %Inh: 37%
NDR2
  %Inh: 10%
NEK10
  %Inh: 31%

## O=C(NCC1CC1)c1ccc(-c2cc(C(=O)NC3CC3)ccc2F)cc1 [GW810445]
MTOR
  %Inh: 21%
MUSK
  %Inh: 0%
MYLK2
  %Inh: 0%
MYLK4
  %Inh: 0%
MYLK
  %Inh: 0%
MYO3A
  %Inh: 0%
MYO3B
  %Inh: 8%
NDR1
  %Inh: 0%
NDR2
  %Inh: 7%
NEK10
  %Inh: 0%

## CN(c1ccc2c(c1)nc(NCc1ccc(F)cc1)n2C)c1ccnc(Nc2ccc(CS(C)(=O)=O)cc2)n1.Cl [GW813244]
MTOR
  %Inh: 0%
MUSK
  %Inh: 51%
MYLK2
  %Inh: 0%
MYLK4
  %Inh: 13%
MYLK
  %Inh: 1%
MYO3A
  %Inh: 0%
MYO3B
  %Inh: 45%
NDR1
  %Inh: 31%
NDR2
  %Inh: 0%
NEK10
  %Inh: 10%

## COC(=O)c1cccc(NC(=O)NC2CCN(c3ccnc(NCc4ccc(F)cc4)n3)CC2)c1 [GSK1379860]
MTOR
  %Inh: 23%
MUSK
  %Inh: 0%
MYLK2
  %Inh: 7%
MYLK4
  %Inh: 0%
MYLK
  %Inh: 0%
MYO3A
  %Inh: 0%
MYO3B
  %Inh: 0%
NDR1
  %Inh: 0%
NDR2
  %Inh: 0%
NEK10
  %Inh: 1%

## C[C@@H](Oc1cc(-n2cnc3cc(-c4ccncc4)ccc32)sc1C(N)=O)c1ccccc1Cl [GSK479719]
MTOR
  %Inh: 6%
MUSK
  %Inh: 11%
MYLK2
  %Inh: 22%
MYLK4
  %Inh: 0%
MYLK
  %Inh: 1%
MYO3A
  %Inh: 0%
MYO3B
  %Inh: 0%
NDR1
  %Inh: 0%
NDR2
  %Inh: 0%
NEK10
  %Inh: 0%

## N#Cc1cccc(C(=O)NC2CCN(c3ccnc(Nc4ccc(F)cc4)n3)C2)c1 (stereo not shown) [GSK1379708]
MTOR
  %Inh: 4%
MUSK
  %Inh: 0%
MYLK2
  %Inh: 0%
MYLK4
  %Inh: 0%
MYLK
  %Inh: 0%
MYO3A
  %Inh: 4%
MYO3B
  %Inh: 0%
NDR1
  %Inh: 0%
NDR2
  %Inh: 41%
NEK10
  %Inh: 1%
